“And” between values parts separate entries of the source, which are not always exact repeats. Equal values may be shown once. Compounds without any hit were thinned out: in the full panel of roughly 83,000, 20% have a hit.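 Assay: single dose, 48 h. Readout: percent growth (0 = no net growth; negative = cell death). Active: <10.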 Unmarked numbers belong to inactive results. The source made the active and inactive calls.
Key:
Assay in all cases: NCI-60 one-dose screen, 48 h (100 = growth as untreated, 0 = no growth, -100 = all killed)
MDA-MB-468 breast = conditions: 10 µM unless noted
NCI-H226 lung = conditions: 10 µM
HOP-62 NSCLC = conditions: 10 µM
NCI-H460 lung = conditions: 10 µM
A549/ATCC NSCLC = conditions: 10 µM
COLO 205 colon = conditions: 10 µM
DU-145 prostate = conditions: 10 µM
K-562 leukemia = conditions: 10 µM
SF-539 CNS = conditions: 10 µM
HCT-15 colon = conditions: 10 µM
HT29 colon = conditions: 10 µM
SNB-75 CNS = conditions: 10 µM
SNB-19 CNS = conditions: 10 µM
U251 CNS = conditions: 10 µM
PC-3 prostate = conditions: 10 µM
LOX IMVI melanoma = conditions: 10 µM
MOLT-4 leukemia = conditions: 10 µM
SR leukemia = conditions: 10 µM
RPMI-8226 leukemia = conditions: 10 µM
SK-OV-3 ovarian = conditions: 10 µM

SMILES	growth (MDA-MB-468 breast)	growth (NCI-H226 lung)	growth (HOP-62 NSCLC)	growth (NCI-H460 lung)	growth (A549/ATCC NSCLC)	growth (COLO 205 colon)	growth (DU-145 prostate)	growth (K-562 leukemia)	growth (SF-539 CNS)	growth (HCT-15 colon)	growth (HT29 colon)	growth (SNB-75 CNS)	growth (SNB-19 CNS)	growth (U251 CNS)	growth (PC-3 prostate)	growth (LOX IMVI melanoma)	growth (MOLT-4 leukemia)	growth (SR leukemia)	growth (RPMI-8226 leukemia)	growth (SK-OV-3 ovarian)
COc1c(NC=O)c2c(c([N+](=O)[O-])c1OC)C(=O)OC2	113% and 93.1%	–	–	–	–	–	–	–	–	–	–	–	–	–	–	–	–	–	–	–
COc1cc2oc(-c3cccc(C(=O)Nc4ccc(Cl)cc4)c3)cc(=O)c2c(OCCN)c1OC	-73.4% (active)	-76.6% (active)	-62.7% (active)	-87.2% (active)	-58.3% (active)	-75.8% (active)	-99% (active)	-43.9% (active)	-83.2% (active)	-76.6% (active)	-91.2% (active)	-73.5% (active)	-78.7% (active)	-84.2% (active)	-87.3% (active)	-84.3% (active)	-59.2% (active)	-48.6% (active)	-64.2% (active)	-84.6% (active)
COc1ccc(OC)c(/C=C2\CCc3ccccc3C2=O)c1	-5.15% (active)	–	–	–	–	–	–	–	–	–	–	–	–	–	–	–	–	–	–	–
Cn1cc(-c2nnc(N)nc2-c2c[nH]c3ccccc23)c2cc(Br)cnc21	-3.61% (active)	17.9%	50.6%	42.3%	55.1%	32.4%	77%	15.1%	50.2%	25.4%	35.6%	34%	66.6%	45.5%	45.7%	-75.6% (active)	2.48% (active)	8.61% (active)	26.6%	60.6%
CCOC(=O)c1ccc(NC(=O)CSC(CC(=O)c2sc(Nc3ccccn3)nc2C)c2ccccc2F)cc1 (configuration not stated)	3.8% (active)	4.65% (active)	3.54% (active)	-40.7% (active)	1.12% (active)	-34.1% (active)	1.39% (active)	5.79% (active)	-27.3% (active)	-42% (active)	-28.3% (active)	-3.07% (active)	21.1%	-70.4% (active)	0.809% (active)	-76.8% (active)	11.5%	4.27% (active)	-14.2% (active)	5.92% (active)
CCOC(=O)C1=C(N)N(c2ccc(C)cc2)C2=C(C(=O)CC(C)(C)C2)C1c1ccccc1Br (configuration not stated)	77%	84.9%	90.8%	53.5%	80.9%	62.7%	102%	50.6%	104%	58.4%	62.5%	87.2%	86.7%	80.7%	32.4%	88.8%	29.1%	65.7%	35.5%	91.9%
Nc1nnc(-c2c[nH]c3ncc(Br)cc23)c(-c2c[nH]c3ccc(Br)cc23)n1	8.52% (active)	35.8%	44.5%	26.5%	48.7%	0.336% (active)	32.5%	15.2%	19.9%	31.7%	30.9%	43.4%	46.7%	38.3%	26.6%	37.6%	5.25% (active)	6.57% (active)	10.9%	66.6%
Cn1cc(-c2nc(N)nnc2-c2c[nH]c3ccccc23)c2cc(Br)cnc21	-9.99% (active)	0.98% (active)	28.5%	4.09% (active)	16.4%	-75.9% (active)	20.6%	9.47% (active)	8.25% (active)	10.2%	-27.2% (active)	2.04% (active)	44.9%	8.89% (active)	13.3%	15.6%	13.8%	8.01% (active)	13%	26.5%
O=C(Nc1ccc(Oc2ncnc3scc(Nc4n[nH]c(=S)s4)c23)cc1)C1(C(=O)Nc2cccc(C(F)(F)F)c2)CC1	-10.1% (active)	72.2%	92.8%	81.9%	92.5%	101%	106%	102%	96.1%	95.4%	112%	104%	99.6%	110%	103%	30.4%	106%	85%	110%	93.7%

From PubChem BioAssay (NCI)
